Measured values from PubChem BioAssay AID588855 (National Center for Advancing Translational Sciences (NCATS), 2011).
Screen size: about 410,000 compounds; about 5,000 (1.2%) were called active. Roughly 13% stayed inconclusive and do not appear here. The entries come from a sample that favours actives as a whole. A number with no mark means an inactive call. Calls follow the shape of the dose curve; as a rule, active = well fitted inhibition curve with a large enough effect; inconclusive = small, poorly fitted or top-dose-only effect; inactive = no such curve, though single readings can be large or run the other way.

Assay: qHTS for Inhibitors of TGF-b; also: nearly all actives have a fitted effect of over 65% in size
Conditions: HepG2 CAGA-GFP TGF-b/SMAD3 reporter, GFP fluorescence, 18 h, TGF-beta stimulated, 500 pg/mL final; series mostly up to 46.1 µM; activity, negative = inhibition: at the top concentration
Procedure, shortened: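 GFP signal (ex488/em500-530) from TGF-beta-stimulated HEPG2 CAGA-GFP cells, 500 pg/mL final, 18 h at 37 degrees C in DMEM plus 1% FBS, normalized to unstimulated and DMSO-stimulated controls.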
% is scaled to controls: 0 for no effect and ±100 for the full control effect; potency is read from the fitted curve at half-maximal effect.

SMILES | activity, negative = inhibition [%] | Potency
CC(=O)Nc1ccc(C=Cc2ccc([N+](=O)[O-])cc2)cc1 | -0.331 | –
COc1cccc(NC(=O)C(Sc2nnnn2C)c2ccccc2)c1 (stereo unspecified) | -1.18 | –
CCN(CC)C(=O)C1=C(C)N(Cc2ccc(F)cc2)C(=O)C(CC(=O)NCc2cccc3ccccc23)C1 (stereo unspecified) | -3.47 | –
Cc1ccc(Cn2cnc3c(cnn3C(C)(C)C)c2=O)c(F)c1 | -14.2 | –
Cc1cccc(NC(=O)Cn2cc(S(=O)(=O)Cc3ccccc3Cl)c3ccccc32)c1 | 0 | –
COc1ccc(CNC(=O)Cn2nnc(-c3ccccc3F)n2)cc1 | -2.89 | –
COc1ccc2c(C(=O)c3ccc(C)cc3)n(CCC(N)=O)[n+]([O-])c2c1 | -22.6 | –
Clc1cccc(Cc2c(-c3cccc(Cl)c3)nc3ccc(Cl)cn23)c1 | – | 10 µM (active)
CCOC(=O)c1cnc2c(C)cc(Cl)cc2c1NCCc1ccc(OC)c(OC)c1 | 15.4 | –
COc1ccccc1Oc1ccc(S(=O)(=O)Nc2cccnc2)cc1 | 9.04 | –
CNCCCOc1cc2nc(N3CCCN(C)CC3)nc(NC3CCN(C)CC3)c2cc1OC | 22 | –
CCOCCc1nn2c(=O)cc(COC(=O)CNC(=O)c3ccc(C(C)(C)C)cc3)nc2s1 | -31.7 | –
CC(=O)c1ccc(N2CCN(C3C(=O)c4ccccc4N3C(C)=O)CC2)cc1 (stereo unspecified) | 0 | –
CCOc1ccc2nc(N(CCCN(C)C)C(=O)c3ccc(C(=O)c4ccccc4)cc3)sc2c1 | – | 22.4 µM (active)
Cc1ccc(S(=O)(=O)c2c(Nc3cccc(Cl)c3)sc(C(=O)c3ccc4c(c3)OCO4)c2N)cc1 | 0.384 | –
Cc1ccc2nc(CNC(=O)c3ccccc3)[nH]c2c1 | -2.21 | –
CCN(CC)S(=O)(=O)c1ccc(N2CCOCC2)c(NC(=O)c2ccc(=O)n(C)n2)c1 | 2.21 | –
CCCSC(=S)NC1CCS(=O)(=O)C1 (stereo unspecified) | – | 11.2 µM (active)
Cc1ccc(CN2CCC(CNC(=O)c3cnn(-c4ccccc4Cl)c3C3CCN(C(=O)OC(C)(C)C)CC3)CC2)cc1 | – | 15.8 µM (active)
O=C1NC[C@@H](Cc2ccc(O)cc2)N(CCc2cccc(F)c2)C1=O | 19 | –
Cc1nc2c(OCc3cccc(Cl)c3)cccn2c1N(C)CC1CC1 | -16.2 | –

SMILES | activity, negative = inhibition [%] | Potency
Cc1cccc(NC(=S)NCCN(C2CCCCC2)C2CCCC2)c1 | – | 17.8 µM (active)
O=C(Nc1cccc2cccnc12)C(F)(F)F | -0.477 | –
C(=Nc1ccc(/C=C/c2ccnc3ccccc23)cc1)c1cc2c3c(c1)CCCN3CCC2 | 2.32 | –
O=C(CSc1nc(Nc2ccc(F)c(F)c2)c2ccccc2n1)c1ccc(Cl)cc1 | 0 | –
COc1ccc(NC(=S)NC2CCS(=O)(=O)C2)cc1 (stereo unspecified) | -2.2 | –
CN(Cc1ccccc1)C(=O)CCS(=O)(=O)c1cc(Br)cc2c1N(C(=O)C1CC1)CC2 | 0 | –
CCC1(C)CC(=O)c2c(ccc3oc(C(=O)Nc4ccc(C(C)=O)cc4)c(C)c23)O1 (stereo unspecified) | 3.5 | –
FC(F)(F)c1cc(Nc2nc3ccccc3c3nncn23)ccc1Cl | – | 17.8 µM (active)
COc1ccc(C(=O)NCCNc2ccc([N+](=O)[O-])cn2)cc1 | 1.81 | –
Cc1ccc(C)c(S(=O)(=O)N2CCN(C(=O)Nc3ccccc3)CC2)c1 | -17.8 | –
CN(c1ccccc1)S(=O)(=O)c1ccc(C(=O)N2CCN(c3ccccc3Cl)CC2)cc1 | – | 15.8 µM (active)
CN(c1ccccc1)S(=O)(=O)c1cc(C(=O)Nc2nc3ccccc3[nH]2)ccc1Cl | -7.35 | –
COc1ccc(C)cc1S(=O)(=O)N1CCN(S(=O)(=O)c2cc(C(=O)O)ccc2C)CC1 | – | 6.31 µM (active)
CCOc1ccccc1NC(=O)CCn1cnnn1 | 7.48 | –
O=C(NNC(=O)c1ccc(-c2ccccc2)cc1)Nc1ccccc1 | -0.136 | –
O=C(CSc1ncc(-c2ccccc2)[nH]1)Nc1ccc(F)cc1F | 0 | –
CC(=O)Nc1cc(C(=O)NCc2ccc(F)cc2Cl)ccc1Sc1ccc(Cl)cc1 | 0 | –
CCOc1ccccc1C(=O)Nc1ccc(S(=O)(=O)N2CCCCC2c2cccnc2)cc1 (stereo unspecified) | 7.36 | –
CCc1cc2c(cc3c(=O)n(CC(=O)NCCc4ccc(OC)c(OC)c4)ncn32)s1 | -9.52 | –
CCC(=O)N1CCc2cc(S(=O)(=O)NCCC(=O)Nc3cccc(C)c3C)ccc21 | 3.97 | –
Cc1ccc(S(=O)(=O)CCC(=O)OCC(=O)N(C)Cc2ccccc2)cc1 | -19 | –

SMILES | activity, negative = inhibition [%] | Potency
CCN(CC)S(=O)(=O)c1ccc(N2CCCC2)c(NC(=O)c2ccc([N+](=O)[O-])o2)c1 | – | 11.2 µM (active)
Cc1ccc(-n2c(SCC(=O)c3ccccc3)nc3c([nH]c4ccccc43)c2=O)cc1 | 7.46 | –
O=C(NC1CC(=O)N(c2ccc(F)cc2)C1)c1cccs1 (stereo unspecified) | -3.09 | –
Cc1ccc(C(=O)Nc2ccc(C(=O)O)cc2)cc1S(=O)(=O)Nc1ccccc1 | -13.1 | –
COC(c1ccccc1)(c1ccccc1)C(Oc1nc(C)cc(C)n1)C(=O)O (stereo unspecified) | 16.7 | –
Cc1ccc(CN2CC(N3CCC(Cc4ccccc4)CC3)CS2(=O)=O)cc1 (stereo unspecified) | – | 14.1 µM (active)
COc1ccc(CC(N)c2csc(NC(=O)Nc3ccc(C(C)C)cc3)n2)cc1 (stereo unspecified) | -98.2 | –
CCCCC(CCCC)c1ccc(C=Nc2ccc(/C=C/c3ccnc4ccccc34)cc2)cc1 | -15.9 | –
O=C(Nc1ccccc1Cl)N1CCC(CN2CCCC2)CC1 | -7.51 | –
Cc1ccc(-c2nc3ccc(Br)cn3c2Cc2ccccc2C(F)(F)F)cc1 | – | 14.1 µM (active)
CC(=O)/C(=N\Nc1ccc(Cl)cc1Cl)Sc1cccc2cccnc12 | – | 2.82 µM (active)
COc1ccc(-c2nc(C)c(CCNC(=O)c3ccc(C(F)(F)F)cc3)s2)cc1OC | 11.9 | –
Cc1ccc(NC(=O)C(Cc2ccccc2)NS(=O)(=O)c2ccc3c(c2)oc(=O)n3C)cc1C (stereo unspecified) | -20 | –
CCOC(=O)Nc1ccc2c(c1)N(C(=O)CCN1CCN(CCO)CC1)c1ccccc1CC2 | -2.31 | –
COc1ccc(CCNc2ncnc3onc(-c4ccc(Cl)cc4)c23)c(OC)c1 | -3.73 | –
CCOc1ccc(NC(=O)c2cc(S(=O)(=O)N3CCCC3)c[nH]2)cc1 | -24.4 | –
COc1ccccc1CNC(=O)NCc1noc2ccc(C)cc12 | 1.22 | –
CCn1cc2nc(SCc3ccccc3Cl)n(CCc3ccccc3)c(=O)c2n1 | -0.372 | –
CCOC(=O)Nc1ccc2c(c1)N(C(=O)CN1CCN3CCCC3C1)c1ccccc1CC2 (stereo unspecified) | -0.581 | –
